Assay results published in PubChem BioAssay (NCI).
About 83,000 compounds went through this panel and 20% of them were active in at least one assay; those are over-represented in the sample as a whole.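 Plates (96-well) were seeded with cells, treated with compound at one concentration, and incubated for 48 hours before percent growth was determined.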 Values without a mark were called inactive. Active and inactive are the calls of the source. The calls were made as follows: active = growth percent below 10; inactive = the rest.

The molecules below were run on HL-60(TB) leukemia (assay: NCI-60 one-dose screen, 48 h (100 = growth as untreated, 0 = no growth, -100 = all killed)). Details: 10 µM unless noted.
With `CC(=O)c1c(C)[nH]c(-c2nc3ccc(N4CCN(C)CC4)cc3[nH]2)c1-c1ccccc1` the growth was 4.85% (active).
`O=S(=O)(Nc1cc(Sc2cccc3cccnc23)c(O)c2ccccc12)c1ccccc1` was tested, and the growth was -21% (active).
`Cc1cc(NCCCNc2ccnc3cc(Cl)ccc23)nc(N2CCN(C)CC2)n1` was tested, and the growth was 15.7%.
`CCOC(=O)c1sc2nc(-c3cccc(OC)c3)nc(N3CCOCC3)c2c1C` was tested, and the growth was 101%.
With `COC(=O)C(C)NC1=C(Cl)C(=O)C(NC(C)C(=O)OC)=C(Cl)C1=O` (stereo not given) the growth was 97.8%.
With `O=C(CN1CCN(c2ccccc2)CC1)N1CCN(c2nnc(-c3ccc(Cl)cc3)c(-c3ccc(Cl)cc3)n2)CC1` the growth was -40.7% (active).
In the case of `COc1c(C)c2c(c(O)c1C/C=C(\C)CCC(=O)OCCN1CCOCC1)C(=O)OC2`, the growth is reported as 36.7%.
In the case of `COc1cc(/C=C/C(=O)c2c(C)n([O-])c3ccc(Cl)cc3[n+]2=O)cc(OC)c1OC`, the growth is reported as 12.7%.
Molecule `Cc1c(Cl)ccc2c(C(=O)Cl)cc(-c3ccccc3)nc12` has a growth of 88.9%.
With `NN1CCOC(c2ccccc2)C1` (stereo not given) the growth was -22.4% (active).
With `O=c1[nH]c(=O)n(C2C[C@@H](O)[C@@H](CO)O2)cc1F` (stereo not given in full) the growth was 27.1%.
Molecule `O=C1Nc2ccccc2/C1=N/N=C/c1ccsc1` has a growth of 99.4%.
With `CC1SC(c2ccc(Cl)cc2)N(CCc2cccs2)C1=O` (stereo not given) the growth was -3.88% (active).
In the case of `COc1cc(C2C3=C(COC3=O)N(CCO)c3cc4c(cc32)OCCO4)cc(OC)c1OC` (stereo not given), the growth is reported as -21.8% (active).
In the case of `COc1ccc2c(c1)N(CCO)C1=C(C(=O)OC1)C2c1ccc(OC)c(OC)c1` (stereo not given), the growth is reported as -2.68% (active).
In the case of `CNCCCNc1nc2ccccc2c2c(=O)c3cc(Cl)ccc3sc12`, the growth is reported as -55.2% (active).
With `COc1cc2ncnc(-n3ncc4cc(NC(=O)Nc5ccccc5)ccc43)c2cc1OC` the growth was -15.9% (active).
`CCOc1cccnc1/C=N/NC(N)=S` was tested, and the growth was -17% (active).
In the case of `C=C1C(=O)O[C@H]2[C@H]1CC/C(COC(=O)N1CCC[C@H]1C(=O)Nc1ccc(OC)c(C(N)=O)c1O)=C\CC[C@@]1(C)O[C@@H]21`, the growth is reported as -10% (active).
Molecule `Cn1c(=O)c2[nH]c(C(O)C(O)C(O)C(O)CO)nc2n(C)c1=O` (stereo not given) has a growth of 100%.
`O=C1c2cccc3cccc(c23)C(=O)N1CCCCCCCCCCN1C(=O)c2cccc3cccc(c23)C1=O` was tested, and the growth was 99.6%.
Work on `CN(C)CCCN(CCC1CCCCC1)CCC1CCCCC1` yielded a growth of 30.1%.
For `Nc1n[nH]c2cc(F)c([C@@H]3Nc4ccc5[nH]ncc5c4[C@H]4C5CCC(C5)[C@@H]34)cc12` (stereo not given in full), the growth was -22.4% (active).
For `C/C(O)=C(\C=N\C(N)=S)C(=O)Nc1ccccc1`, the growth was 105%.
`O=C1C(c2c(O)[nH]c3ncccc23)=Nc2ccccc21` gave a growth of 173%.
Molecule `NNCCc1ccc(NC(=O)CCCc2ccc(/C=C/C(=O)NO)cc2)cc1` has a growth of 18.3%.
For `Cc1ccc(C(=O)C2C(=O)C3CCC2C3)cc1` (stereo not given), the growth was 98.3%.
`CON1CCC[C@]2(C)[C@H]3CC[C@@H]4[C@H]5[C@@H](O)C(C)(C)CC[C@]5(CO)CC[C@@]4(C)[C@]3(C)CC[C@H]2C1(C)C` was tested, and the growth was 91.5%.
`Oc1ccc(C(c2ccc(O)cc2)c2ccc(Cl)cn2)cc1` showed a growth of 101%.
In the case of `CCOC(=O)c1csc(NC(=O)COc2cccc(/C=C3\CSc4ccccc4C3=O)c2)n1`, the growth is reported as -77.5% (active).
For `O=C1NC(=C(Cl)Cl)/C(=N/S(=O)(=O)N2CCCCC2)N1`, the growth was -70.3% (active).
For `COC1=CC=CC2(OC)C3(O)CCCc4cccc(c43)N3C(=O)COC132` (stereo not given), the growth was 98.6%.
In the case of `COC(=O)C(=Cc1ccccc1[N+](=O)[O-])C(=O)OC`, the growth is reported as -48% (active).
For `O=CN1N=C(c2cccc(Nc3ccnc4cc(Cl)ccc34)c2)CC1c1ccccc1` (stereo not given), the growth was -1.22% (active).
In the case of `N#Cc1c2ncccc2c2nnc3cc(Cl)c(Cl)cc3n12`, the growth is reported as 80.4%.
Molecule `COc1cc(NC(N)=NCC(C)(C)COc2ccc(C(F)(F)F)cc2)cnc1C#N` has a growth of 24.7%.
With `COc1ccc(-c2cc(-c3ccc(Nc4ccnc5cc(Cl)ccc45)cc3)nc(N3CCOCC3)n2)cc1` the growth was 7.25% (active).
`C[C@@H]1NC(=O)[C@H](Cc2ccccc2)N(Cc2cccnc2)C1=O` showed a growth of 103%.
With `COc1ccc2cc(Cn3cc[n+](Cc4ccc5ccccc5c4)c3)ccc2c1` the growth was -46.6% (active).
Molecule `OCCN1CCN(c2cc(-c3cccc(OC(F)(F)F)c3)nc3ccc(N4CCCC4)cc23)CC1` has a growth of 62.8%.
